High-throughput results deposited in PubChem by Broad Institute.
Mot1-301 SUMO: inhibitors of SUMOylation pathway: yeast Mot1-301 growth rescue; 320,000 compounds, 1% hits; AID 2716; growth rescue, % at 18.8 µM; S. cerevisiae Mot1-301 growth rescue, ATP luminescence, 38.5C; percent above DMSO median, 100 means doubled;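 active = every valid replicate shows activation above 250% relative to neutral control wells; inactive = the rest, any valid replicate at or below 250%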;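 also: OY570 slx delta 5 strain wells were the positive control but not used for scaling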
ALR H2O2 inh: inhibitors of human sulfhydryl oxidase ALR; purified ALR, DTT oxidation, H2O2 HRP-luminol luminescence; inhibition, % (test concentration not listed); 290,000 compounds, 3.8% hits;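 active = mean replicate inhibition above about 79%, with every replicate also reaching it, limit read from the data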
Target sequence (P55789 whole entry, looked up): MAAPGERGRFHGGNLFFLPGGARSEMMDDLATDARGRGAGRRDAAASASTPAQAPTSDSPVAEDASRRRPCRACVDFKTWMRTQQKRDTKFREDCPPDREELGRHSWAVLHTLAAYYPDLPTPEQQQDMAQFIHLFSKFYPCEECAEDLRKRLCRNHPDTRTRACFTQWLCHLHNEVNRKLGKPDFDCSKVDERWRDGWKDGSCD
HIF activator: HIF pathway transcriptional activation. 300,000 compounds, 0.32% hits. activation, % at 7.5 µM (by protocol). U2OS HRE-luciferase reporter, luminescence; normalized: DMSO 0%, desferrioxamine 100%. AID 1910;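 active = mean activation of at least 10% of the iron chelator positive control signal, with at least half of replicates also reaching 10%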
AI-2 QS modul: modulators of Vibrio harveyi AI-2 quorum sensing system | AID 2094 | 300,000 compounds, 0.4% hits | activity change, % at 7.5 µM | Vibrio harveyi JMH597 AI-2 luminescence/OD600 ratio, 9 h; active compounds read low; strain lacks LuxN and CqsS sensors; 0 = neutral-control median; in the data active = activity change below about -75%, passing the limit was not always enough;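 also: luminescence divided by OD600 gain over 9 h not by final OD600 alone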
An asterisk follows results filed as active; ? = inconclusive; / = no result shown. An excerpt weighted towards active compounds, which were near 4.8% of everything screened.

SMILES	Mot1-301 SUMO	ALR H2O2 inh	HIF activator	AI-2 QS modul
O=C(O)c1ccccc1NC(c1ccccc1)c1ccc(Cl)cc1 (configuration not stated)	6	91*	-2	27
O=C(CCn1cccn1)N1CCCC(N2CCN(c3cccc(Cl)c3)CC2)C1 (configuration not stated)	-5	93*	1	-5
Nc1nc(Nc2cccc(Cl)c2)n[nH]1	-7	41	0	23
O=C(N/N=C/C=C/c1ccccc1)c1ccncc1	832	-5	0	17
Cc1cc(C)c(/C=N/NC(=O)c2nnn(-c3nonc3N)c2CN2CCC(C)CC2)c(C)c1	-11	0	0	0
Nc1ccccc1N=Cc1ccc(-c2cccc(Cl)c2)o1	444*	1	2	2
COc1ccc(C(C#N)=C2C=CC(=NO)C=C2)cc1	-10	96*	2	9
CCCN1CCN(S(=O)(=O)c2c(C)[nH]c(C)c2C(=O)N2CCCCC2)CC1	-14	-2	0	15
CCOC(=O)c1c(NC(=O)C2CCCCC2C(=O)O)sc2c1CCCCC2 (configuration not stated)	23	25	0	32
COc1ccc(-c2nc(CC(=O)O)cs2)cc1OC	81	1	0	12
COc1ccc(C)cc1NC(=O)c1cc2c(s1)CCC2	4	94*	1	21
CS(=O)(=O)c1ccc(C(=O)OCC(=O)NC(=O)Cc2ccccc2)cc1	7	-9	0	5
CCCOc1ccc(/C=N/NC(=O)CSc2ccccn2)cc1OC	6	/	?	23
CCNc1nc(NCC)n2c(SCC(=O)c3ccccc3F)nnc2n1	/	94*	1	32
COc1ccc(C(=O)Nc2ccccc2N2CCCC2)cc1	2	94*	-5	16
Cn1cc(/C=C/c2cc[n+](C)cc2)c2cc(Cl)ccc21	-17	/	-2	0
N#CCC(=O)Nc1ccc(C(=O)OCC(=O)Nc2ccccc2-c2ccccc2)cc1	511	98*	0	4
Cc1cc(C)n(CCC(=O)N2CCCC(N3CCN(c4cccc(Cl)c4)CC3)C2)n1 (configuration not stated)	13	17	0	-3
Cc1cc2cc3c(cc2nc1SCC(=O)O)CCC3	9	98*	1	36
COc1ccc(S(=O)(=O)N2CCOCC2)cc1NC(=O)CN1C(=O)NC2(CCCCC2C)C1=O (configuration not stated)	-4	/	/	/
Cc1ccc(CC(=O)Nc2ccc(S(=O)(=O)Nc3nccc(C)n3)cc2)cc1	11	3	2	6
COc1ccccc1C(=O)N/C(=C\c1cn(S(=O)(=O)N(C)C)c2ccccc12)C(=O)N1CCOCC1	4	-4	0	23
S=c1[nH]nc(-c2ccc(Cl)cc2)n1-c1ccc(Cl)cc1	-5	82*	-1	5
CCOCCn1c(CN2CCN(c3ccc(F)cc3)CC2)nc2c1c(=O)n(C)c(=O)n2C	-5	99*	0	14
CC(=O)NNc1nc(-c2ccccc2)c2cc(Br)ccc2n1	2	0	0	19
SMILES	Mot1-301 SUMO	ALR H2O2 inh	HIF activator	AI-2 QS modul
CC(C)(C)OC(=O)C[C@H]1C/C=C\C[C@@H](CC(=O)N(CCO)Cc2ccccc2)C(=O)N[C@H](Cc2c[nH]c3ccccc23)COC1=O	-14	-2	/	/
O=Nc1c(O)[nH]c2ccc(F)cc12	-13	-3	2	37
C#CCOc1ccccc1CNc1ccccc1	-20	98*	0	13
Cc1ccc(Nc2nc(/N=C/N(C)C)n[nH]2)cc1C	-18	98*	2	18
C/C(=N/Nc1ccnc2cc(Cl)ccc12)c1ccc(N)cc1	11	98*	1	11
Cc1ccc(Sc2ncccc2C(=O)O)c(C)c1	16	24	0	-88*
CCOc1ccc(NC(=O)CSc2nnc(C3CC3)n2N)cc1	8	98*	0	31
CN1c2ccccc2Sc2cc(N)ccc21	44	95*	2	12
O=c1cc(CO)oc(CN2CCN(c3cccc(C(F)(F)F)c3)CC2)c1O	-28	?	3	23
COc1ccccc1CN1CC(C(=O)NCc2nccn2C)CCC1=O (configuration not stated)	-9	-1	0	34
CC(=O)c1ccc(NC(=O)C(C)N2CCN(C/C=C/c3ccccc3)CC2)cc1 (configuration not stated)	-9	13	-1	13
O=C(O)c1cc(NCc2ccccc2)ccc1N1CCOCC1	1	49	0	16
COc1cc(/C=N/Nc2ccccc2)ccc1OC(=O)c1cccs1	-6	-11	/	/
O=C(CSc1nc2ccccc2s1)Nc1cc(C(=O)O)cc(C(=O)O)c1	-9	99*	0	12
CC(C)(C)OC(=O)CN1C(=O)S/C(=C\c2ccc(-c3cccc(C(=O)O)c3)o2)C1=O	7	97*	-1	35
CSc1ccc(/C=N/Nc2ccc(Cl)c(C(=O)O)c2)cc1	63	45	174*	10
N#C/C(=C\c1cc(O)c(O)c(O)c1)C(N)=O	-11	99*	1	13
CCOc1cc(/C=N/Nc2nc(N3CCCC3)nc(N3CCCC3)n2)ccc1O	-18	99*	0	9
CCc1nn(CC(=O)NCCC2=CCCCC2)c(=O)c2cc3cc(F)ccc3n12	2	4	-1	23
Cc1nn(CCCC(=O)NCCc2ccccc2)c(=O)c2nccn12	-18	-25	0	23
COc1cc(-c2n[nH]c(=S)n2/N=C/c2cccn2C)cc(OC)c1OC	0	97*	1	7
COc1ccc(N2CCN(CC(O)COc3cc(C)cc(C)c3)CC2)cc1 (configuration not stated)	13	69	-16	31
Cc1ccc(NS(=O)(=O)c2sc3ccc(Cl)cc3c2C)cc1	665*	-7	-1	42
O=C1NC(Cc2ccccc2)c2nc3ccc(Br)cc3c(=O)n2-c2cc(Cl)ccc21 (configuration not stated)	-22	-8	/	/
CN(c1cccc(Cl)c1)S(=O)(=O)c1cccc(C(=O)NC2=NCCS2)c1	-12	98*	0	0
Cc1nc2sccn2c(=O)c1S(=O)(=O)Nc1ccc(N2CCN(C)CC2)cc1	-5	97*	0	16
O=C(CSc1nnc(-c2ccccc2Cl)o1)N1CCOCC1	-1	4	14*	6
COc1ccc(NC(=O)CCOc2ccccc2)cc1	13	0	2	2
CN(C)c1nc(-c2ccccn2)nnc1-c1ccccc1	-17	-4	105*	3
COc1ccc(N=Nc2c(C)n[nH]c2C)cc1	1	-2	1	12
